Assay outcomes (PubChem BioAssay)
The list is not random: actives were taken first. Their share in the collection is about 6.7%.
Pf Dd2 inh – P. falciparum Dd2 growth inhibition; 2.3% of 94,000 active; AID 1159554; activity change, % at 10 µM; SYBR Green, 72 h; hits give low values; in the data active = activity change below about -80%; inconclusive = no clear call, values can overlap the other calls
Tcruzi prolif – inhibitors of T. cruzi proliferation | T. cruzi beta-gal in NIH3T3, GalScreen luminescence, 90 h | inhibition, % at 8.34 µM | 5.9% of 77,000 active | AID 624255;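 active = mean inhibition above about 93%, with at least 55% of replicates each passing it, limit read from the data, passing the limit was not always enough; inconclusive = only one of those two conditions holds; inactive = neither condition holds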
C diff growth – blocks growth of Clostridium difficile | Clostridium difficile clinical isolate growth, OD600, 24 h; hits give low values | growth activity, negative = inhibition, % at 16 µg/mL (by protocol) | 0.25% of 86,000 active;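 active = mean growth activity at or below -80% and every replicate also at or below -80%; inconclusive = mean at or below -80% but some replicate above -80%; inactive = mean growth activity above -80%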;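 note: 0% = DMSO wells and -100% = levofloxacin 16 µg/mL wells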
An asterisk follows results filed as active; ? = inconclusive; nt = no result given; ! = a repeat was not active.

SMILES	Pf Dd2 inh	Tcruzi prolif	C diff growth
C[C@@H]1CN([C@@H](C)CO)C(=O)c2cccc(NS(=O)(=O)c3ccccc3)c2O[C@H]1CN(C)Cc1ccc(Oc2ccccc2)cc1	-83.2*	78.0	-3.9
CCC(=O)N[C@@H]1CC[C@H](CC(=O)NCc2ccccc2F)O[C@H]1CO	10.4	-8.7	nt
Cc1noc(C)c1S(=O)(=O)N(C)C[C@H]1OCCCC[C@@H](C)Oc2ccc(NC(=O)Nc3ccc(F)cc3)cc2C(=O)N([C@@H](C)CO)C[C@@H]1C	-83.2*	94.1	-10.3
COc1ccc(S(=O)(=O)Nc2ccc3c(c2)C(=O)N([C@H](C)CO)C[C@@H](C)[C@H](CN(C)C(=O)NC2CCCCC2)OCCCC[C@H](C)O3)cc1	-48.2	nt	-10.5
C[C@@H]1CCCCO[C@@H](CN(C)Cc2ccccc2)[C@H](C)CN([C@H](C)CO)C(=O)c2cc(NC(=O)Nc3ccc4c(c3)OCO4)ccc2O1	-79.1	94.6	8.8
Cc1noc(C)c1S(=O)(=O)Nc1ccc2c(c1)C(=O)N([C@@H](C)CO)C[C@H](C)[C@@H](CN(C)Cc1ccc(C(=O)Nc3ccccc3N)cc1)OCCCC[C@@H](C)O2	-85.3*	65.5	16.0
C[C@@H]1CCCCO[C@@H](CN(C)Cc2ccc(C(=O)Nc3ccccc3N)cc2)[C@@H](C)CN([C@H](C)CO)C(=O)c2cc(NS(C)(=O)=O)ccc2O1	-71.3	nt	1.4
C[C@@H]1CN([C@@H](C)CO)C(=O)c2cccc(NC(=O)C3CCCCC3)c2O[C@H]1CN(C)Cc1ccc(C(F)(F)F)cc1	-83.3*	62.3	8.9
CCS(=O)(=O)Nc1ccc2c(c1)C(=O)N(C)C[C@H](OC)[C@@H](C)CN(C(=O)COC)[C@H](C)CO2	25.6	-21.9	-3.5
CO[C@@H]1CN(C)C(=O)c2cc(NC(=O)Nc3ccccc3F)ccc2OC[C@H](C)N(C)C[C@H]1C	19.2	-77.5	nt
Fc1cccc(CN2[C@@H]3CNC[C@H]2C3c2ccc(-c3ccncc3)cc2)c1 (some centres undefined)	-9.0	nt	-7.1
COc1cccc(S(=O)(=O)N2CCC3(CC2)CN[C@H](CO)c2[nH]c4cc(OC)ccc4c23)c1	-87.8*	nt	-3.4
CO[C@H]1CN(C)C(=O)c2ccc(NC(=O)C3CCC3)cc2OC[C@@H](C)N(Cc2cccnc2)C[C@@H]1C	nt	16.7	nt
C[C@H](CO)N1C[C@H](C)[C@@H](CN(C)Cc2ccccc2)Oc2cc(C#CC(C)(C)O)ccc2S1(=O)=O	-12.0	88.9	-4.8
C[C@@H]1CCCCO[C@@H](CN(C)C(=O)C2CCCCC2)[C@H](C)CN([C@H](C)CO)C(=O)c2cc(NC(=O)Nc3ccc(F)cc3)ccc2O1	-48.8	90.3	-1.8
CCS(=O)(=O)Nc1ccc2c(c1)C(=O)N(C)C[C@H](OC)[C@@H](C)CN(Cc1nccs1)[C@H](C)CO2	18.1	-13.5	-4.6
CNC(=O)C[C@@H]1CC[C@@H]2[C@H](COc3ccc(NC(=O)c4cccc(OC)c4)cc3C(=O)N2C)O1	1.9	-7.9	3.7
C[C@@H]1CN([C@H](C)CO)C(=O)c2cc(NC(=O)Nc3ccc4c(c3)OCO4)ccc2O[C@@H](C)CCCCO[C@H]1CN(C)Cc1ccc2c(c1)OCO2	-66.7	nt	nt
CN(C)CC(=O)Nc1ccc2c(c1)[C@@H]1C[C@H](CC(=O)NCc3ccccc3F)O[C@H](CO)[C@@H]1O2	-18.3	8.2	-0.2
COc1ccc(C#Cc2ccc([C@H]3[C@@H](CO)N4CCCCN(Cc5ccncc5)C[C@H]34)cc2)cc1	-83.4*	51.5	1.1
COc1cccc(S(=O)(=O)N(C)C[C@@H]2Oc3ncc(C#Cc4ccc(OC)c(OC)c4)cc3C(=O)N([C@H](C)CO)C[C@@H]2C)c1	-91.8*	60.4	4.2
COc1ccc(C#Cc2ccc([C@H]3[C@H](CO)N4CCCCN(Cc5ccccc5F)C[C@@H]34)cc2)cc1	-79.6	62.3	-97.1*
COc1ccc(S(=O)(=O)N(C)C[C@@H]2Oc3ccc(NC(=O)Nc4ccc5c(c4)OCO5)cc3CC(=O)N([C@@H](C)CO)C[C@H]2C)cc1	-25.7	30.9	4.9
Cc1noc(C)c1S(=O)(=O)N(C)C[C@H]1Oc2ccc(NS(=O)(=O)c3ccccc3)cc2CC(=O)N([C@H](C)CO)C[C@H]1C	0.6	33.5	-6.1
Cc1noc(C)c1S(=O)(=O)N(C)C[C@H]1OCCCC[C@H](C)Oc2ccc(NC(=O)Nc3cccc4ccccc34)cc2C(=O)N([C@H](C)CO)C[C@H]1C	-92.4*	nt	-0.2
SMILES	Pf Dd2 inh	Tcruzi prolif	C diff growth
COc1cccc(NC(=O)N2[C@@H]3CNC[C@H]2C3c2ccc(/C=C/c3ccccc3)cc2)c1 (some centres undefined)	-20.2	nt	-97.8*!
C[C@H](CO)N1C[C@H](C)[C@@H](CN(C)Cc2ccc(Oc3ccccc3)cc2)Oc2c(NC(=O)CCCCCC(=O)Nc3ccccc3N)cccc2C1=O	-90.2*	nt	-0.6
C[C@@H]1CCCCO[C@H](CN(C)Cc2ccc(C(F)(F)F)cc2)[C@@H](C)CN([C@H](C)CO)C(=O)c2cc(NC(=O)C3CCCCC3)ccc2O1	-27.8	70.2	3.0
COc1ccc(CN(C)C[C@H]2OCCCC[C@@H](C)Oc3ccc(NS(=O)(=O)c4ccc(OC)cc4)cc3C(=O)N([C@H](C)CO)C[C@H]2C)cc1	-87.0*	nt	-6.2
C[C@@H]1CN([C@@H](C)CO)C(=O)c2ccccc2-c2ccccc2CO[C@H]1CN(C)C(=O)Nc1cccc(Cl)c1Cl	-95.2*	nt	-10.0
C[C@@H]1CN([C@H](C)CO)S(=O)(=O)c2ccc(-c3ccc(F)cc3)cc2O[C@H]1CN(C)C(=O)Nc1ccccc1F	-54.8	54.5	12.2
O=C(Nc1ccccc1)N1CCCCN2[C@H](CO)[C@H](c3ccc(C#Cc4cccnc4)cc3)[C@H]2C1	-41.7	44.1	10.3
Cc1noc(C)c1S(=O)(=O)Nc1ccc2c(c1)C(=O)N([C@H](C)CO)C[C@H](C)[C@H](CN(C)C(=O)CCCN(C)C)OCCCC[C@H](C)O2	29.2	-30.2	-3.9
COc1ccc2c3c([nH]c2c1)[C@H](CO)N(C(=O)C1CC1)CC31CN(C(=O)NC(C)C)C1	48.8	nt	-1.9
O=C(C[C@@H]1CC[C@H]2[C@@H](COC[C@@H](O)CN2S(=O)(=O)c2ccc(Cl)cc2)O1)NCc1ccc(Cl)c(Cl)c1	-1.4	88.0	nt
C[C@@H]1CN([C@H](C)CO)C(=O)c2cc(NC(=O)c3ccncc3)ccc2O[C@@H]1CN(C)Cc1ccc(C(=O)Nc2ccccc2N)cc1	-60.9	105.3	nt
Cc1noc(C)c1S(=O)(=O)N(C)C[C@H]1OCCCC[C@H](C)Oc2ccc(NS(=O)(=O)c3ccccc3)cc2C(=O)N([C@H](C)CO)C[C@H]1C	-61.1	nt	-13.1
O=C(N[C@H]1CC[C@@H](CCNC(=O)c2ccccc2F)O[C@H]1CO)c1cnccn1	-12.5	17.5	nt
C[C@H]1CN([C@@H](C)CO)C(=O)c2cc(NC(=O)NC3CCCCC3)ccc2O[C@@H]1CN(C)Cc1ccc(-c2ccccc2)cc1	-0.6	-75.3	7.6
C[C@H]1CN([C@@H](C)CO)C(=O)c2cccc(NC(=O)c3ccc(-c4nccs4)cc3)c2O[C@H]1CN(C)C(=O)Nc1cccc2ccccc12	11.7	-62.7	-3.4
O=C(c1ccncc1)N1C[C@@H]2[C@H](c3ccccc31)[C@@H](CO)N2C(=O)Nc1ccccc1Cl	-0.9	17.5	1.6
CO[C@H]1CN(C)C(=O)c2cc(NC(=O)Nc3cc(F)ccc3F)ccc2OC[C@@H](C)N(C(=O)c2cnccn2)C[C@H]1C	-12.4	nt	nt
Cc1noc(C)c1S(=O)(=O)N(C)C[C@H]1OCCCC[C@H](C)Oc2ccc(NS(=O)(=O)c3cccs3)cc2C(=O)N([C@@H](C)CO)C[C@@H]1C	-44.7	nt	-0.5
